We go through 19 molecules from ChEMBL document CHEMBL1201862, “PubChem BioAssay data set” (2004).

Several values for one entry are separate records, joined by “and”; a condition that tells them apart may be missing. Equal entries are not always repeated.

The assay can be described thus: A High Throughput Confirmatory Assay used to Identify Novel Compounds that Inhibit Mycobacterium Tuberculosis in the absence of Glycerol using Purified and Synthesized Compounds (8). It is filed as functional.
For the molecule `O=C(c1ccc(CNc2c(N3CCCC3)c(=O)c2=O)cc1)N1CCc2ccccc2C1`, the IC90 is > 100 µM (active).

With `CC1CCN(C(=O)c2ccc(CNc3c(N4CCCC4)c(=O)c3=O)cc2)CC1`, the IC90 is > 100 µM (active). As for `CC1CC(C)CN(C(=O)C2CCC(CNc3c(N4CCCCC4)c(=O)c3=O)CC2)C1` (centres undefined), the IC90 is > 75 µM (active) and > 100 µM (active).

As for `O=C(c1ccc(CNc2c(N3CCOCC3)c(=O)c2=O)cc1)N1CCN(c2ccccc2)CC1`, the IC90 is > 53.1 µM (active).

For the molecule `O=C(c1ccc(CNc2c(N3CCOCC3)c(=O)c2=O)cc1)N1CCC(c2ccccc2)CC1`, the IC90 was > 68.9 µM (active). Regarding `O=C(c1ccc(CNc2c(N3CCCC3)c(=O)c2=O)cc1)N1CCC(c2ccccc2)CC1`, the IC90 is > 100 µM (active). The result for `CC1CCCN(C(=O)C2CCC(CNc3c(N4CCCCC4)c(=O)c3=O)CC2)C1` (centres undefined) reads > 100 µM (active); that for `CC(=O)c1ccc(NC(=O)c2ccc(CNc3c(N4CCOCC4)c(=O)c3=O)cc2)cc1`, > 100 µM (active). For the molecule `O=C(c1ccc(CNc2c(N3CCCC3)c(=O)c2=O)cc1)N1CC=C(c2ccccc2)CC1`, the IC90 was > 100 µM (active) and > 47.2 µM (active). As to `O=C(NCCc1ccc(Cl)cc1)C1CCC(CNc2c(N3CCCCC3)c(=O)c2=O)CC1` (centres undefined), the IC90 was > 83.3 µM (active). With `CCOC(=O)N1CCC(/N=c2\c(O)c(O)\c2=N/c2cccc(CC)c2)CC1` the figure was > 59.3 µM (active). With `CC(C)CCNC(=O)CSc1nc2c(c(=O)[nH]1)CCCCC2`, the IC90 is > 100 µM (active).

With `CC1CCCN(C(=O)c2ccc(CNc3c(N4CCCCC4)c(=O)c3=O)cc2)C1` (centres undefined), the IC90 is > 100 µM (active). Turning to `COc1ccc(N2CCN(C(=O)c3ccc(CNc4c(N5CCOCC5)c(=O)c4=O)cc3)CC2)cc1`, the IC90 was > 100 µM (active). On to `CC1CC(C)CN(C(=O)c2ccc(CNc3c(N4CCCC4)c(=O)c3=O)cc2)C1` (centres undefined), for which the concentration for an effect of 90% (IC90) was > 100 µM (active).

As to `O=C(NCCc1ccc(Cl)cc1)c1ccc(CNc2c(N3CCOCC3)c(=O)c2=O)cc1`, the IC90 is > 100 µM (active). Consider `CC(C)OC(=O)CSc1ncnc2c1cnn2-c1ccccc1`, for which the IC90 is > 100 µM (active). As to `O=C(c1ccc(CNc2c(N3CCCC3)c(=O)c2=O)cc1)N1CCN(c2ccccc2)CC1`, the IC90 was > 100 µM (active). As to `O=C(C1CCC(CNc2c(N3CCCCC3)c(=O)c2=O)CC1)N1CCCCC1` (centres undefined), the IC90 was > 83.3 µM (active).

As usually defined, the IC90 is the concentration at which the effect reaches the 90% level.
